# Compounds without any hit were thinned out: in the full panel of roughly 83,000, 20% have a hit.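 Assay: single dose, 48 h. Readout: percent growth (0 = no net growth; negative = cell death). Active: <10.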 Values without a mark were called inactive. Active and inactive are the calls of the source.
# Tested on: HL-60(TB) leukemia
# Test: NCI-60 one-dose screen, 48 h (100 = growth as untreated, 0 = no growth, -100 = all killed)
# Settings: 10 µM unless noted
row,Structure (SMILES),growth
1,COc1cccc(-c2nn(-c3ccccc3)cc2-c2ccnc(NCCNS(=O)(=O)c3ccc(C(F)(F)F)cc3)c2)c1,-20.9% (active)
2,CCOC(=O)CSc1nc(-c2cc(OC)ccc2OC)cc(-c2ccc(OC)cc2)c1C#N,98.5%
3,COc1ccc(C(O)(c2ccccc2)C(C(=O)O)c2ccccc2)cc1 (stereo not given),110%
4,C=C(CO)[C@@H]1CC[C@]2(COC3CCCCO3)CC[C@]3(C)[C@H](CC[C@@H]4[C@@]5(C)C=C(C=O)C(=O)C(C)(C)[C@@H]5CC[C@]43C)[C@@H]12 (stereo not given in full),-59.8% (active)
5,CC(C)(C)c1ccc([I+]c2ccc(C(C)(C)C)cc2)cc1,-38.7% (active)
6,COc1ccc(/C=C/c2n[nH]c3ccc(N4CCOC4=O)cc23)cc1,-27.5% (active)
7,Cc1sc2ncn(CC(=O)Nc3ccc(S(N)(=O)=O)cc3)c(=O)c2c1C,103%
8,COc1ccc([N+](=O)[O-])c(S(=O)(=O)c2ccc(Cl)cc2)n1,38.2%
9,CC(C)n1cc(C2=C(c3cccc4ccccc34)C(=O)NC2=O)c2cc(Br)ccc21,54.1%
10,C=CC(=O)Nc1cccc(Oc2nccc(Nc3nnc(-c4ccc(Br)cc4)s3)n2)c1,121%
11,CCOC(=O)c1cnc2sc(-c3ccc(OC)cc3)nc2c1Cl,93.8%
12,CCOC(=O)c1sc(-c2ccc(OS(=O)(=O)c3ccc(C(C)(C)C)cc3)c(C=O)c2)nc1C,21.3%
13,COCc1cc2c(cc1Br)OCO2,105%
14,CCCC(=O)Nc1ccc2c(c1)CN1C(=O)c3ccccc3C1=N2,81.9%
15,CC(C)(C)c1[nH]nc2c1C(c1cc3ccccc3[nH]c1=O)Nc1cc(C(=O)OCc3ccccc3)ccc1N2 (stereo not given),54.5%
16,C[N+]1(CC2CO2)CCCCCC1 (stereo not given),109%
17,O=C(Cn1cc(COc2ncnc3c2cnn3-c2ccccc2)nn1)Nc1ccccn1,105%
18,O=C1c2ccccc2-c2c1c1c(NCCCO)nc3ccccc3c1n2Cc1ccccc1,48.9%
19,COC(=O)C(C(C[N+](=O)[O-])c1ccccc1)=P(c1ccccc1)(c1ccccc1)c1ccccc1 (stereo not given),80.5%
20,O=NC1CC=CCC1c1ccccc1 (stereo not given),92.6%

row,Structure (SMILES),growth
1,CC(=O)C1CCC(C)=CC1=O (stereo not given),119%
2,Cc1cccc(NC(=O)c2sc3nc4c(cc3c2N)C(=O)CCC4)c1,6.14% (active)
3,CC(=O)n1c(-c2ccc(Cl)c(Cl)c2)cn(-c2ccc(Cl)cc2)c1=O,64.8%
4,COc1ccc(-c2cc(=O)oc3c4c(ccc23)OCN(Cc2ccc(F)cc2)C4)cc1,47.9%
5,CC(C)(C)[Si](C)(C)OC1[C@@H](CNC(N)=O)O[C@@H](n2cnc3c(NC(=O)Nc4ccccc4)ncnc32)[C@H]1O[Si](C)(C)C(C)(C)C (stereo not given in full),52%
6,O=C(O)COc1ccc(F)cc1,94.2%
7,COc1ccc(C(=O)c2cc3c(N)c(C(=O)Nc4cccc5ccccc45)sc3nc2C)cc1,-49% (active)
8,COc1ccc(-c2nc(N3CCCC3=O)sc2Br)cc1OC,101%
9,COc1ccccc1NC1=C(N2CCCCC2)C(=O)c2ccccc2C1=O,72.6%
10,CCCc1cc(=O)n2c(C(=O)Nc3ccccc3OC)c(C(=O)Nc3ccc(F)cc3)sc2n1,47.1% [30 µM]
11,O=C1/C=C/[C@@H](O)[C@@H]2C[C@@H](O)C[C@H]2/C=C/CCC[C@@H](C(F)(F)F)O1,104%
12,N=C(N)c1ccc(-c2ccc(-c3cc(Cl)cc(Cl)c3)s2)s1,-67.9% (active)
13,CCCCCCCCCCCCCCC(C(=O)OCC)C(=O)OCC,104%
14,CCOC(=O)c1[nH]c2cc(Cl)ccc2c1[C@@H](C(=O)NC(C)(C)C)N(CC)C(=O)CCCCC#Cc1cccc2c1CN(C1CCC(=O)NC1=O)C2=O (stereo not given in full),-7.29% (active)
15,Cc1cc2nc3cc(C)c(N)cc3[n+](-c3ccccc3)c2cc1N,63.3%
16,CCCNC(=O)c1cn2ncnc(Nc3cc(C(=O)NC4CC4)ccc3C)c2c1C,129%
17,O=c1n(CC2CO2)c(=O)n(CC2CO2)c(=O)n1CC1CO1 (stereo not given),20.4%
18,Cc1ccc(/C=C2\COc3ccc(O)cc3C2=O)cc1,-31.7% (active)
19,COc1cc2cc(Oc3ccc(NC(=O)Nc4ccc(Cl)c(C(F)(F)F)c4)cc3)c(C)nc2cc1OC,-40.6% (active)
20,CCOC(=O)c1ccccc1-c1c2ccc(=[N+](C)C)cc-2oc2cc(N(C)C)ccc12,-14.3% (active)

# — PubChem BioAssay (NCI)
